Measurements: PubChem BioAssay AID1159580 (chemical genetic matrix, 2015)
Several values for one entry are separate records, joined by “and”; a condition that tells them apart may be missing. Identical values can stand only once. Out of some 5,500 compounds screened, about 2,000 (36%) were called active. Not shown: some 18% with an inconclusive outcome. Rule as the data show it: active = normalized growth mostly below about 0.91 (no sharp cut-off); inconclusive = no clear call, values can overlap the other calls; inactive = mostly above about 0.92. Some of the results follow.

Test: chemical genetic growth profiling, strain panel (AID 1159580);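 also: tested at 20 µM; growth read once vehicle control cultures reached saturation at 30 °C; 1 = growth at the plate median or of vehicle wells; lower values mean less growth of the strain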
Settings: S. cerevisiae deletion strains, growth OD

Measured: normalized growth

CN[C@@H]1C(OC2[C@H](O[C@H]3[C@H](O)[C@@H](O)[C@H](N=C(N)N)[C@@H](O)[C@@H]3N=C(N)N)OC(C)[C@]2(O)CO)OC(CO)C(O)C1O (some centres not stated)
inactive: locus YAL021C, strain ccr4, stronger effect = lower value 1.02 | locus YAL026C, strain drs2, stronger effect = lower value 1.02 | locus YAL030W, strain snc1, stronger effect = lower value 0.997 | locus YBL061C, strain skt5, stronger effect = lower value 0.996 | locus YBR009C, strain hhf1, stronger effect = lower value 1.01 | locus YBR021W, strain FUR4, stronger effect = lower value 0.988 | locus YBR023C, strain chs3, stronger effect = lower value 1.01 | locus YBR171W, strain sec66, stronger effect = lower value 0.996 | locus YBR229C, strain ROT2, stronger effect = lower value 0.993 | locus YBR231C, strain swc5, stronger effect = lower value 1.01 | locus YBR279W, strain paf1, stronger effect = lower value 1.01 | locus YCL011C, strain gbp2, stronger effect = lower value 1.05 | locus YCL016C, strain dcc1, stronger effect = lower value 1.02 | locus YCL029C, strain bik1, stronger effect = lower value 0.978 | locus YCL069W, strain vba3, stronger effect = lower value 1.03 | locus YCR088W, strain abp1, stronger effect = lower value 0.994 | locus YDL005C, strain med2, stronger effect = lower value 0.998 | locus YDL035C, strain GPR1, stronger effect = lower value 1.03 | locus YDL040C, strain nat1, stronger effect = lower value 0.999 | locus YDL074C, strain BRE1, stronger effect = lower value 0.989 | locus YDL101C, strain DUN1, stronger effect = lower value 0.979 | locus YDL185W, strain tfp1, stronger effect = lower value 0.984 | locus YDL192W, strain arf1, stronger effect = lower value 0.989 | locus YDR001C, strain nth1, stronger effect = lower value 1.02 | locus YDR069C, strain doa4, stronger effect = lower value 1 | locus YDR101C, strain arx1, stronger effect = lower value 0.992 | locus YDR137W, strain rgp1, stronger effect = lower value 0.998 | locus YDR159W, strain sac3, stronger effect = lower value 0.982 | locus YDR162C, strain NBP2, stronger effect = lower value 1.01 | locus YDR195W, strain ref2 0.942 | locus YDR297W, strain sur2, stronger effect = lower value 1 | locus YDR318W, strain mcm21, stronger effect = lower value 0.98 | locus YDR334W, strain swr1, stronger effect = lower value 1.02 | locus YDR335W, strain msn5, stronger effect = lower value 1.01 | locus YDR388W, stronger effect = lower value 0.975 | locus YDR392W, strain spt3, stronger effect = lower value 1.02 | locus YDR502C, strain sam2, stronger effect = lower value 0.985 | locus YEL003W, strain gim4, stronger effect = lower value 1 | locus YEL037C, strain rad23, stronger effect = lower value 1.01 | locus YEL061C, strain CIN8 (second series), stronger effect = lower value 1.01 | locus YEL061C, strain CIN8, stronger effect = lower value 0.995 | locus YER015W, strain faa2, stronger effect = lower value 1.01 | locus YER016W, strain bim1, stronger effect = lower value 1 | locus YER110C, stronger effect = lower value 0.97 | locus YER111C, strain swi4, stronger effect = lower value 1.01 | locus YER155C, strain BEM2 (second series), stronger effect = lower value 0.994 | locus YER155C, strain BEM2, stronger effect = lower value 0.987 | locus YER167W, strain BCK2, stronger effect = lower value 0.99 | locus YFR010W, strain ubp6, stronger effect = lower value 0.993 | locus YGL078C, strain dbp3, stronger effect = lower value 0.97 | locus YGL086W, strain mad1, stronger effect = lower value 1 | locus YGL167C, strain pmr1, stronger effect = lower value 0.996 | locus YGL173C, strain kem1, stronger effect = lower value 1.02 | locus YGL227W, strain vid30, stronger effect = lower value 0.993 | locus YGL240W, strain doc1, stronger effect = lower value 1.01 | locus YGL248W, strain PDE1, stronger effect = lower value 0.975 | locus YGL253W, strain hxk2, stronger effect = lower value 1.02 | locus YGR135W, strain pre9, stronger effect = lower value 0.956 | locus YGR229C, strain SMI1, stronger effect = lower value 1.02 | locus YGR252W, strain gcn5, stronger effect = lower value 0.943 | locus YHR013C, strain ard1, stronger effect = lower value 1.03 | locus YHR027C, strain rpn1, stronger effect = lower value 1.01 | locus YHR030C, strain SLT2, stronger effect = lower value 0.993 and 1.03 | locus YHR079C, strain IRE1 (second series), stronger effect = lower value 0.98 | locus YHR079C, strain IRE1, stronger effect = lower value 1.03 | locus YHR094C, strain hxt1, stronger effect = lower value 0.972 | locus YHR129C, strain ARP1, stronger effect = lower value 0.998 | locus YHR142W, strain chs7, stronger effect = lower value 1.02 | locus YHR200W, strain rpn10, stronger effect = lower value 0.981 | locus YIL066C, strain RNR3, stronger effect = lower value 0.992 | locus YIL073C, strain SPO22, stronger effect = lower value 0.958 | locus YIL125W, strain kgd1, stronger effect = lower value 0.981 | locus YIR030C, strain dcg1, stronger effect = lower value 0.975 | locus YJL092W, strain hpr5, stronger effect = lower value 0.999 | locus YJL095W, strain BCK1 (second series), stronger effect = lower value 1 | locus YJL095W, strain BCK1, stronger effect = lower value 0.975 and 1.05 | locus YJL115W, strain asf1, stronger effect = lower value 1 | locus YJL129C, strain trk1, stronger effect = lower value 0.981 | locus YJL134W, strain LCB3, stronger effect = lower value 0.99 | locus YJL154C, strain vps35, stronger effect = lower value 1.01 | locus YJL164C, strain tpk1, stronger effect = lower value 1.02 | locus YJL166W, strain qcr8, stronger effect = lower value 1.02 | locus YJL168C, strain set2, stronger effect = lower value 0.973 | locus YJL187C, strain SWE1 (second series), stronger effect = lower value 0.981 | locus YJR043C, strain POL32, stronger effect = lower value 1.04 | locus YJR066W, strain TOR1, stronger effect = lower value 0.975 | locus YJR075W, strain HOC1, stronger effect = lower value 0.985
